Pf Dd2 growth: qHTS Primary assay for Inhibitors of Plasmodium falciparum Dd2 growth in vitro | actives 4.3% (n = 120,000) | Potency, µM (highest dose often 28.9 µM), usual class: inhibitors | P. falciparum Dd2 growth, SYBR Green, 72 h; active = well fitted inhibition curve with a large enough effect; also: nearly all actives have a fitted effect of over 65% in size
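Readout: SYBR Green fluorescence, 485 nm excitation, 535 nm emission, after ~16 h lysis at 37C. Before that, Dd2-infected red cells (2.5% hematocrit) grew 72 h with compound, 29 uM top final concentration.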
Of the large screens only hits and unclear results are named; the others gave an inactive call. Shown is part of a subset that was picked to be rich in hits.

Cc1ccc(-c2nc3cc(Cl)ccc3o2)cc1NC(=O)c1cc([N+](=O)[O-])ccc1N1CCOCC1	none
CN1C[C@H](NCc2nccn2C)CCC[C@@H](C(=O)N(C)Cc2cccnc2)CC1=O	none
N#Cc1ccc(O[C@@H]2CCOC[C@H]2NC(=O)CN2CCOC2=O)cc1	none
O=C(c1cccc2c1CCN2C(=O)C1CC1)N1CCCCC1	none
CO[C@H]1[C@H](NC(=O)c2cc3ccccc3n2C)c2ccccc2C12CCNCC2	Pf Dd2 growth 7.9µM
COc1cccc(CN2CCc3c(cc(C(=O)Nc4cc(OC)cc(OC)c4)n3C)C2)c1	Pf Dd2 growth 8.9µM
CN(Cc1ccc(-n2cccn2)cc1)Cc1nc(Cc2cccc(F)c2)no1	none
COc1cccn(CC(=O)N(Cc2ccc(SC)cc2)C2CC2)c1=O	none
Cc1oc2ccn(Cc3ccc(F)cc3)c(=O)c2c1C(=O)NC1CCCCCC1	none
CCc1noc(-c2cn(C3CCCN(C(=O)c4ccc(OC(F)(F)F)cc4)C3)nn2)n1 (stereo not given)	none
O=C(O)c1ccc(CN2Cc3[nH]cnc3C[C@H]2C(=O)NCc2ccco2)cc1	none
O=C1c2cnc(-c3ccc(Oc4ccccc4)cc3)nc2OCCN1CC1CC1	Pf Dd2 growth 2.8µM
CCn1nc(C)c(CNC(=O)c2ccc(N3CC4CC(C3)[C@H]3CCCC(=O)N3C4)nc2)c1C (stereo not given in full)	none
Cc1ccc(C)c(NC(=O)Cn2nc3c(cc2=O)CCCCC3)c1	none
O=C(Cn1nc2c(cc1=O)CCCCC2)Nc1nc2ccccc2s1	none
O=C(c1nc2sccn2c1Br)N1CCC(n2cc[nH]c2=O)CC1	none
O=c1c2c(CO)c(-c3ccc(F)cc3)nn2ccn1CCc1ccccc1	none
CCCCC(=O)N1CCC(OC2CCN(Cc3cccnc3)CC2)CC1	none
Cc1cc(C(=O)NCCCOC(C)C)c2c(C3CCNC3)noc2n1 (stereo not given)	none
Cc1ccc([S+](=O)([O-])c2nnn3c2nc(NCc2ccncc2)c2ccccc23)cc1	none
COCCn1c(CO)nnc1C1CC(NC(=O)c2cccc(C#N)c2)C1 (stereo not given)	none
COc1ccccc1NC(=O)CN1CCN(CC(=O)Nc2ccc(F)c(F)c2)CC1	none
CNC(=O)[C@@H]1CN(C(=O)Cn2c(=O)oc3ccccc32)C[C@H]1COC	none
CC1CCN(Cc2ccccc2OCC(O)CN2CCSCC2)CC1 (stereo not given)	Pf Dd2 growth 4.47µM
Cc1cnc(C(=O)N2CCC3(CCCN(Cc4cccc(F)c4F)C3=O)C2)[nH]1 (stereo not given)	none
O=C1c2ccccc2-c2onc3c(N4CCN(C5CCCCC5)CC4)cc(NCCO)c1c23	Pf Dd2 growth 5µM

Compound activity: PubChem BioAssay, National Center for Advancing Translational Sciences (NCATS)
